Measured values published in PubChem BioAssay AID602373 (National Center for Advancing Translational Sciences (NCATS), 2012).
Where “and” joins values, the source holds several entries; their conditions need not be identical. Identical values can stand only once. Results filed as inconclusive are left out. Values without a mark were called inactive. Calls of active or inactive are those of the source. Calls come from the whole dose curve; as a rule, active = well fitted inhibition curve with a large enough effect; inconclusive = small, poorly fitted or top-dose-only effect; inactive = no such curve, though single readings can be large or run the other way.

Test: qHTS Assay for Inhibitors of Bacillus subtilis Sfp phosphopantetheinyl transferase (PPTase): Hepg2 Assay
Details: HepG2 cytotoxicity counter-screen; series mostly up to 46.1 µM; activity change, negative = inhibition: at the top concentration
Source text: The covalent attachment of a phosphopantetheinyl (4'-PP) arm to a variety of synthases and other proteins is a key posttranslational protein modification. The 4'-PP is installed on the proteins post-translationally from coenzyme A (CoA) on a conserved serine residue by action of phosphopantetheinyl transferase (PPTase) enzymes. Phosphopantetheinylation is essential for synthase activity, and removal of the PPTase gene precludes natural product synthesis in microorganisms, or in the case of fatty acid biosynthesis, renders the organism unviable. PPTase enzymes belong to a distinct structural superfamily. Within bacteria, these enzymes are grouped into two classes based upon primary structure, the AcpS-Type and Sfp-Type PPTases.
Sfp-type PPTases, corresponding to an activator of surfactin production in Bacillus subtilis, are responsible for modifying type I polyketide and nonribosomal peptide synthases of prokaryotes. Sfp-type PPTases are responsible for the activation of a variety of pathogen-associated virulence factors. Among these compounds are toxins such as mycolactone from Mycobacterium ulcerans, siderophores such as vibriobactin from Vibrio cholerae or mycobactin from Mycobacterium tuberculosis, as well as the mycolic acids which form the waxy cell wall of Mycobacteria. The biosyntheses of these natural products are considered attractive targets for drug design.
In search of small molecule Sfp-PPTase inhibitors, a fluorescence quenching assay was developed for detection of Bacillus subtilis Sfp-PPTase enzymatic activity in a miniaturized high-throughput format. The consensus ybbr acceptor peptide […] was N-terminally labeled with Black Hole Quencher-2 (BHQ-2) and used in combination with rhodamine-labeled coenzyme A as a co-substrate.
Phosphopantetheinyl transfer is a process essential to cellular viability and maintenance in all forms of life. Cell-permeable and stable compounds acting as PPTase inhibitors are anticipated to be growth inhibitory agents. This assay sought to assess the toxicity of test compounds in the HepG2 hepatocarcinoma cells; a human cell line whose use additionally determines the toxicity of test article metabolites.
NIH Chemical Genomics Center [NCGC]
NIH Molecular Libraries Probe Centers Network [MLPCN]
Assay Submitter (PI): Michale Burkart, University of California, San Diego
Test compounds' toxicity was assessed by measuring cellular ATP content using a luciferase-coupled ATP quantitation assay (CellTiter-Glo; Promega, Madison, WI). In this assay, luminescent signal is proportional to amount of ATP, and thus to the number of metabolically competent cells. Briefly, Hepg2 cell suspension (5 uL, 4 x 10^5 cells/mL) was dispensed into 1,536-well tissue-culture treated white/solid bottom assay plates (Greiner Bio-One North America, Monroe, NC) using a Flying Reagent Dispenser (Aurora Discovery, Carlsbad, CA). Cells were incubated at 37 deg C for 6 hr to allow for cell attachment, followed by addition of compounds via pin tool (Kalypsys, San Diego, CA). After compound addition, plates were incubated for 48 hr at 37 deg C. At the end of the incubation period, CellTiter-Glo reagent (5 uL) was added, plates were incubated at room temperature in the dark for 30 min, and the luminescence intensity of each well was determined using a ViewLux plate reader (PerkinElmer, Shelton, CT). The positive control was 92 uM and 41 uM of tetra-N-Octylammonium bromide, and the negative control was DMSO.

Structure (SMILES) | activity change, negative = inhibition | Potency
COc1cc(NC(=S)N2CCN(c3cccc(C(F)(F)F)c3)CC2)nc2ccccc12 | -1.11% | –
Cc1ccnc(N(C)C(=S)N2CCN(c3cccc(C(F)(F)F)c3)CC2)c1 | -10.8% | –
Cc1cc(C)nc(NC(=S)N2CCN(c3cnc4nccn4c3)CC2)c1 | -7.6% | –
Cc1cc(C)nc(NC(=S)N2CCN(c3ccccn3)CC2)c1 | – | inactive
Cc1ccnc(NC(=S)N2CCN(c3ccc(Br)cc3)CC2)c1 | -4.53% | –
Cc1ccnc(NC(=S)N2CCN(c3ccc(N)cc3)CC2)c1 | -12% | –
FC(F)(F)c1cnc(N2CCN(C(=S)Nc3cc(Cl)ccn3)CC2)c(Cl)c1 | -6.14% | –
Cc1cc(C)nc(NC(=S)N2CCN(c3noc4ccccc34)CC2)c1 | -8.93% | –
Cc1ccc(N2CCN(C(=S)Nc3cc(C)ccn3)CC2)cc1 | -4.42% | –
Cc1ccnc(NC(=S)N2CCN(c3cc(C(F)(F)F)cc(C(F)(F)F)c3)CC2)c1 | – | 7.91 µM (active)
Cc1ccnc(NC(=S)NC2CCN(c3cccc(C(F)(F)F)c3)CC2)c1 | -11.6% | –
Cc1cc(C)nc(NC(=S)N2CCN(c3cc(F)cc(F)c3)CC2)c1 | 3.56% | –
Cc1cc(C)nc(NC(=S)N2CCN(c3cc(C(F)(F)F)nc4ccc(C(F)(F)F)cc34)CC2)c1 | -2.74% | –
Cc1cc(C)nc(NC(=S)N2CCN(c3nccc4ccccc34)CC2)c1 | -1.21% | –
Cc1ccnc(NC(=S)N2CCN(c3cccc(C(F)(F)F)c3)C[C@@H]2C)c1 | -7.74% | –
Cc1cc(C)nc(NC(=S)N2CCN(c3ccc(Cl)cc3C(F)(F)F)CC2)c1 | -3.78% | –
FC(F)(F)c1cc(N2CCN(C(=S)Nc3cc(Cl)ccn3)CC2)cc(C(F)(F)F)c1 | – | 15.8 µM (active)
S=C(Nc1cc(Cl)ccn1)N1CCN(c2cc(Cl)cc(Cl)c2)CC1 | – | 9.96 µM (active)
FC(F)(F)c1cccc(N2CCN(C(=S)Nc3ncnc4ccccc34)CC2)c1 | -5.29% | –
CN(C)c1ccc2nc(NC(=S)N3CCN(c4cccc(C(F)(F)F)c4)CC3)sc2c1 | – | 8.88 µM (active)

Structure (SMILES) | activity change, negative = inhibition | Potency
COc1ccc(N2CCN(C(=S)Nc3cc(C)ccn3)CC2)cc1 | -8.81% | –
Cc1cc(C)nc(NC(=S)N2CCN(c3ccc(Cl)nn3)CC2)c1 | -6.42% | –
COc1cccc(NC(=S)N2CCN(c3cccc(Cl)c3Cl)CC2)n1 | -0.194% | –
Cc1ccnc(NC(=S)N2CCN(c3cccc(C(F)(F)F)c3)CC2)c1 | – | 28.1 µM (active) and 9.96 µM (active) and 25 µM (active)
Cc1cc(C)nc(NC(=S)N2CCN(c3ccc(C(F)(F)F)cc3[N+](=O)[O-])CC2)c1 | -9.46% | –
Cc1ccnc(NC(=S)N2CCNCC2)c1 | -3.85% | –
Cc1cc(C)nc(NC(=S)N2CCN(c3ccc(C(=O)O)cc3)CC2)c1 | -3.29% | –
FC(F)(F)c1cccc(N2CCN(C(=S)Nc3cc(C(F)(F)F)ccn3)CC2)c1 | – | 19.9 µM (active)
CC(Cc1ccccc1)C(=O)Nc1ccc(Cl)cc1C(=O)O (stereo not given) | -0.724% | –
FC(F)(F)c1cccc(N2CCN(C(=S)Nc3cnccn3)CC2)c1 | -0.551% | –
Cc1cc(C)nc(NC(=S)N2CCN(c3ccc(Cl)cc3F)CC2)c1 | 1.76% | –
CC(=O)N1CCN(C(=S)Nc2cc(C)ccn2)CC1 | 4.75% | –
Cc1cc(C)nc(NC(=S)N2CCN(Cc3cccc4ccccc34)CC2)c1 | 2.15% | –
Cc1cc(C)nc(NC(=S)N2CCN(c3nncs3)CC2)c1 | -6.67% | –
Cc1cc(C)nc(NC(=S)N2CCN(S(=O)(=O)c3cccc(C(F)(F)F)c3)CC2)c1 | -12.4% | –
COc1cccc(NC(=S)N2CCN(c3ccc(C(F)(F)F)cc3[N+](=O)[O-])CC2)n1 | -3.46% | –
Cc1ccnc(NC(=S)N2CCN(c3ccc(Cl)c(Cl)c3)CC2)c1 | – | 28.1 µM (active)
Cc1cc(C)nc(NC(=S)N2CCN(c3nccs3)CC2)c1 | 6.89% | –
S=C(Nc1cc(Cl)ccn1)N1CCN(c2ccc(Cl)cc2Cl)CC1 | -11.7% | –
Cc1cc(C)nc(NC(=S)N2CCN(c3ccc4ncccc4c3[N+](=O)[O-])CC2)c1 | 1.59% | –
